# Reference: the supplement of paper PMC3545927
# The list shows a part of the results. The true hit rate is not given.
# Target: furin, P09958
# Experiment: furin cleavage Z-score vs untreated control; higher = more cleavage, active = 3.5 or more, inactive = 1 or less, 8 variable residues between constant flanks
# In short: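 Magnetic beads held 8-mer peptides by the N-terminus, each fused to a cDNA oligonucleotide, and purified furin was added for 7.5, 15 or 30 min. Released DNA was sequenced after PCR adapter tagging. The cleavage Z-score is the log count relative to furin-free reactions, lowess-adjusted and divided by median absolute deviation.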
# 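Note: purified furin at 1:10 enzyme:substrate in 50 mM HEPES pH 7.5.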
# Chain of furin, P09958 (P09958 whole entry): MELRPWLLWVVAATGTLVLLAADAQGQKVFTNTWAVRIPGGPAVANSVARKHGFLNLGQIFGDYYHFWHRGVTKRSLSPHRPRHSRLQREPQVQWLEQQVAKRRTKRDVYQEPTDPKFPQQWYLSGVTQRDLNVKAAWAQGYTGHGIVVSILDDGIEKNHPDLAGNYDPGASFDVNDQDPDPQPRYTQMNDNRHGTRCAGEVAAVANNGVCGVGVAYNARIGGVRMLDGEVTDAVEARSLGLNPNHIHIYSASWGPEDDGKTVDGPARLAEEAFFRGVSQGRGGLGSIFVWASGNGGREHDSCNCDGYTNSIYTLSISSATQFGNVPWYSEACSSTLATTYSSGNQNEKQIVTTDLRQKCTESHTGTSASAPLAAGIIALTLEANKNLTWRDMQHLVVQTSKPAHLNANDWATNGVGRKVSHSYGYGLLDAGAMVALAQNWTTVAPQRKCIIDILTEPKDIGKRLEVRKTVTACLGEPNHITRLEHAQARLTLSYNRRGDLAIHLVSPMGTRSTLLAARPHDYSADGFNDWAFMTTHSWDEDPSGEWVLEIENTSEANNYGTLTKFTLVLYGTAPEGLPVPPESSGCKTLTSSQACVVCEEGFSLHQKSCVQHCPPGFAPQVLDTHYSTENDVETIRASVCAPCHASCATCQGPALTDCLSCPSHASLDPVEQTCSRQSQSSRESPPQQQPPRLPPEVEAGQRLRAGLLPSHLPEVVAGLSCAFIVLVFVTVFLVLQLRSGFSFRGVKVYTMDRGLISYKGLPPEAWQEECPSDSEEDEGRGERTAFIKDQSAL
Sequence,furin cleavage Z-score (7.5 min),furin cleavage Z-score (15 min),furin cleavage Z-score (30 min)
CATAILSSLTAGNASASA [HC1133],-0.0959 (inactive),1.64,1.05
CALDMIAGAHAGNASASA [HC333],-0.265 (inactive),-1.79 (inactive),0.6 (inactive)
CAVVCHSMSYAGNASASA [HC89],-0.697 (inactive),-0.997 (inactive),-0.52 (inactive)
CACEVLSDFKAGNASASA [HC1153],-1.16 (inactive),-1.03 (inactive),0.3 (inactive)
CADNKRMARNAGNASASA [FS-984],5.12 (active),6.32 (active),6.33 (active)
CANGFRHARNAGNASASA [FS-466],-0.528 (inactive),-0.454 (inactive),-0.259 (inactive)
CADTTIMAKNAGNASASA [HC1438],1.51,-0.0215 (inactive),0.93 (inactive)
CAPNSRLARNAGNASASA [FS-475],6.58 (active),6.13 (active),6.41 (active)
CAAASRLARGAGNASASA [FS-211],0.553 (inactive),1.11,0.636 (inactive)
CARVKRDLVLAGNASASA [FS-2317],8.24 (active),11 (active),9.42 (active)
CARLYRSLGEAGNASASA [FS-2045],1.86,4.55 (active),4.61 (active)
CARVKRSPGLAGNASASA [FS-2387],10.4 (active),10.3 (active),9.1 (active)
CARNKKDVNLAGNASASA [FS-2726],0.881 (inactive),0.588 (inactive),0.399 (inactive)
CARVKRVLMGAGNASASA [FS-2618],-0.934 (inactive),-0.615 (inactive),-0.629 (inactive)
CARVKRSLGEAGNASASA [FS-1977],10.7 (active),12.6 (active),9.34 (active)
CARELRQLMEAGNASASA [FS-2916],0.168 (inactive),-0.988 (inactive),-1.36 (inactive)
CARLGAVQNEAGNASASA [HC974],-1.44 (inactive),-1.09 (inactive),-2.56 (inactive)
CAQVRNSTGLAGNASASA [HC257],-0.176 (inactive),1.49,0.103 (inactive)
CASKKRSNGLAGNASASA [FS-3136],-1.83 (inactive),0.376 (inactive),2.11
CADIWDWICEAGNASASA [HC1150],-0.513 (inactive),-0.19 (inactive),-1.62 (inactive)
CAEVVTFTWVAGNASASA [HC146],-0.177 (inactive),-1.31 (inactive),-0.383 (inactive)
CAYGFQYSPGAGNASASA [HC1466],-1.04 (inactive),0.304 (inactive),-1.02 (inactive)

Sequence,furin cleavage Z-score (7.5 min),furin cleavage Z-score (15 min),furin cleavage Z-score (30 min)
CAEVPCHRMSAGNASASA [HC2386],0.401 (inactive),1.85,-1.19 (inactive)
CAGRTWAQPGAGNASASA [HC197],0.399 (inactive),0.197 (inactive),-2.32 (inactive)
CATHPCSGSWAGNASASA [HC1855],-0.725 (inactive),0.134 (inactive),-0.569 (inactive)
CARLRRSLGEAGNASASA [FS-1830],4.48 (active),6.54 (active),5.36 (active)
CARIGRAVRPAGNASASA [FS-1720],6.17 (active),6.97 (active),7.91 (active)
CARTPRAVRPAGNASASA [FS-2241],4.95 (active),5.05 (active),7.16 (active)
CADSSRSVRPAGNASASA [FS-1518],-1.18 (inactive),-0.293 (inactive),0.507 (inactive)
CAREKKSASWAGNASASA [FS-3244],-1.37 (inactive),-1 (inactive),0.389 (inactive)
CANDVVCCSMAGNASASA [HC2121],0.854 (inactive),0.345 (inactive),0.79 (inactive)
CADIMEECSQAGNASASA [HC1804],-0.826 (inactive),-1.93 (inactive),0.332 (inactive)
CAVEECSQHLAGNASASA [HC1670],0.23 (inactive),0.997 (inactive),-0.342 (inactive)
CAELVVCCSMAGNASASA [HC2125],-0.0192 (inactive),-0.743 (inactive),-0.249 (inactive)
CAVVCCSMRYAGNASASA [HC2073],0.763 (inactive),0.207 (inactive),0.313 (inactive)
CAKRWRRRRYAGNASASA [FS-1350],10.3 (active),12 (active),9.1 (active)
CAVLARMMRPAGNASASA [FS-966],-0.155 (inactive),0.612 (inactive),-0.556 (inactive)
CAVLEDGVNYAGNASASA [HC239],-0.545 (inactive),-2.21 (inactive),0.0229 (inactive)
CAVLHRRRRYAGNASASA [FS-891],9.61 (active),10.5 (active),9.16 (active)
CARMIRTNEAAGNASASA [FS-3000],0.282 (inactive),0.0077 (inactive),0.743 (inactive)
CAVVKRPRRYAGNASASA [FS-314],9.96 (active),10.8 (active),10 (active)
CAVVKCSMSYAGNASASA [HC2034],0.0381 (inactive),0.000409 (inactive),0.298 (inactive)
CAHRSRDGRYAGNASASA [FS-797],0.199 (inactive),1.41,0.834 (inactive)
CARMIRRRRYAGNASASA [FS-1652],10.9 (active),13.2 (active),9.13 (active)
